Measured values from ChEMBL document CHEMBL4513216, “Probing the Open Global Health Chemical Diversity Library for Multistage-Active Starting Points for Next-Generation Antimalarials” (ACS Infect Dis, 2020).
Hit rate of the full screen: of about 68,000 compounds, about 2,700 (4%) showed an effect of 50% or more. The list comes from a sample in which strong results are over-represented; it also holds similar structures and randomly drawn compounds.

Each compound was assayed on Plasmodium berghei (assay: Screen against P. berghei liver stage (PbLuc), transformed with Luciferase, at 2uM). Conditions: tested at 2 uM.
Type: functional, HepG2
O=C1CN(C(=O)c2cc3c(F)cc(Br)cc3[nH]2)CCN1 showed an INHIBITION of -10%.
With O=C(CCCOCc1ccccc1)N1CCCC1c1ccccn1 (centres undefined) the INHIBITION was 28.51%.
With COc1ccc(Cl)cc1NCC(=O)NCCNc1ncccn1 the INHIBITION was -5.6%.
Cc1nnc2n1CCN(Cc1csc(-c3cnn(C)c3)n1)C2 gave an INHIBITION of 57.34%.
In the case of Cc1cccc2cc(C(=O)N3CCC(F)(F)CC3)n(C)c12, the INHIBITION is reported as 28.1%.
CCCN1CCCC2(CCN(S(=O)(=O)N3CCC(OC)CC3)C2)C1=O (centres undefined) gave an INHIBITION of -46.38%.
Compound COCCNC(=O)N1CCN(C(=O)Cc2ccccc2F)CC1 has an INHIBITION of 1.06%.
In the case of CC(C)c1nc2cc(NC(=O)c3n[nH]c4c3CCC4)ccc2n1C, the INHIBITION is reported as -12.41%.
In the case of CCN1CCN(C2CCN(Cc3nnc(C4CC4)o3)CC2)C1=O, the INHIBITION is reported as -8.9%.
Compound Cc1ccc(CN(C(=O)NCC2CCS(=O)(=O)C2)C2CC2)o1 (centres undefined) has an INHIBITION of 26.39%.
Cc1nccn1C1CCCN(C(=O)c2ccc3nncn3c2)C1 (centres undefined) showed an INHIBITION of 47.87%.
Compound COCc1nc(CNc2cc(C)on2)cs1 has an INHIBITION of -65.51%.
With Cc1nc(N2CCCC2)nc2c1CCN(C(=O)NC1CCCC1)CC2 the INHIBITION was 40.28%.
CNC(=O)c1cn[nH]c1C1(C)CCCN(Cc2ccccn2)C1 (centres undefined) was tested, and the INHIBITION was 19.47%.
With O=c1[nH]c(-c2ccc(F)cc2)nc2c1CCNC2 the INHIBITION was 53.66%.
COc1ccc(C)cc1CN(Cc1ncc(C)o1)C1CCN(C)C1 (centres undefined) gave an INHIBITION of -5.79%.
COc1c(C)cnc(CN2CCCC2c2noc(C)n2)c1C (centres undefined) gave an INHIBITION of 4.87%.
Work on CCCn1ncc(C2CC(=O)NCc3nc4sc(C)cn4c32)c1C (centres undefined) yielded an INHIBITION of 55.36%.
With CN(C)c1nccc(N(C)C2CCOCC2)n1 the INHIBITION was 19.59%.
CCN(Cc1ccccc1)C(=O)CN1CCCC(Cn2cncn2)C1 (centres undefined) was tested, and the INHIBITION was 33.16%.
Cc1nc[nH]c1CNCc1cccnc1N(C)C1CCCCC1 gave an INHIBITION of -15.91%.
For Cc1ncc(CN2CCC(c3nc4cc(Cl)ccc4o3)CC2)s1, the INHIBITION was 56.38%.
In the case of Cc1cc(S(=O)(=O)N2CCC(N3CCC(O)C3)CC2)c(Cl)cc1Cl (centres undefined), the INHIBITION is reported as 55.73%.
Compound COc1c(C2CCCN2CC(=O)N(C)Cc2ccco2)c(C)nn1C (centres undefined) has an INHIBITION of 5.39%.
Compound Cc1cnc2c(S(=O)(=O)NCC3CC3)cccc2c1 has an INHIBITION of 51.94%.
Compound Cc1cccc(N(C)S(=O)(=O)c2cc(C(=O)O)cs2)c1 has an INHIBITION of 68.24%.
For CC(=O)N1CCOC(c2cncc(CCC(=O)N(C)C)n2)C1 (centres undefined), the INHIBITION was -26.69%.
For CN(Cc1cccs1)c1cc(N2CCCC2CO)ncn1 (centres undefined), the INHIBITION was -25.71%.
For O=C(NCC1CC1)C1CN(C(=O)c2cccs2)CC12CCOCC2 (centres undefined), the INHIBITION was -4.92%.
Work on COc1cc(N2CCC3(CCCN(C(=O)c4cccnc4)C3)C2)ncn1 (centres undefined) yielded an INHIBITION of -15.29%.
With CN(C)[C@@H]1C[C@@H](CO)N(C(=O)Nc2cccc(F)c2F)C1 the INHIBITION was -57.1%.
For CC(C)n1c(C2CCCN(Cc3ccnn3C)C2)nc2ccccc21 (centres undefined), the INHIBITION was 16.87%.
Work on CC(=O)N1CCN(C(=O)CNc2cccc(OC(F)F)c2C)CC1 yielded an INHIBITION of 17.61%.
CS(=O)(=O)NCCCNC(=O)c1cccc(-n2cccc2)c1 was tested, and the INHIBITION was 30.31%.
Work on CCn1ncc(CN2CCN(C(=O)Cn3cc(Br)c(C)n3)CC2)c1C yielded an INHIBITION of -22.24%.
CCCS(=O)(=O)N[C@H]1CN(c2ncccc2C(N)=O)C[C@@H]1C(C)C was tested, and the INHIBITION was -50.23%.
With CN(C)c1cc(C(=O)N2CCCCC2CNS(C)(=O)=O)ccn1 (centres undefined) the INHIBITION was 53.11%.
With CCN(CC)C1CCN(C(=O)c2cc(-n3cccn3)ccc2Cl)CC1 the INHIBITION was -16.01%.
In the case of CCN1CC2(CCNCC2)COc2ccccc2S1(=O)=O, the INHIBITION is reported as 3%.
Work on CC(C)(C)C(=O)N1CCC(n2cc(C3(O)CCCC3)nn2)CC1 yielded an INHIBITION of -21.47%.
Compound CCc1nc(C2CCCN(C(=O)c3cccc(C(N)=O)c3)C2)no1 (centres undefined) has an INHIBITION of -12.41%.
For COc1cccc(-c2ncc(CN3C[C@H]4CC[C@@H](C3)N(C)C4=O)s2)c1, the INHIBITION was 38.87%.
Work on O=C(c1cc(COc2ccc3c(c2)OCO3)[nH]n1)N1CCSCC1 yielded an INHIBITION of 14.46%.
Compound Cc1cc(C)n(CC2CN(Cc3nc(C4CC4)no3)CCO2)n1 (centres undefined) has an INHIBITION of 37.31%.
Cc1c(C(=O)NCCCS(C)(=O)=O)cccc1-c1ccccn1 showed an INHIBITION of 3.63%.
Work on CC1CS(=O)(=O)CCN1CCCc1ccc(Cl)cc1 (centres undefined) yielded an INHIBITION of -15.12%.
Nc1ncnc2[nH]c(N3CCCCC3)nc12 gave an INHIBITION of -87.36%.
With CC(C)c1nnc(CN(C)Cc2ccccc2-c2ccccc2)o1 the INHIBITION was 20.63%.
For Cn1nc2c(cc1=O)CN(Cc1nc(-c3ccccn3)no1)CC2, the INHIBITION was 50.75%.
Compound Cc1ocnc1C(=O)N1CCN(CCOc2ccccc2)CC1 has an INHIBITION of 41.86%.
CC(C)OCCCNC(=O)c1c(-n2cnnn2)sc2c1CCCC2 gave an INHIBITION of 49.57%.
In the case of CCc1[nH]n(C)c(=N)c1-c1ccc2c(c1)OCO2, the INHIBITION is reported as 37.53%.
With CCn1c(C)cc(C(=O)NCc2cccc(S(=O)(=O)NC)c2)c1C the INHIBITION was 62.01%.
For CN(C)c1nc(NCCc2cnccn2)ncc1F, the INHIBITION was 44.19%.
Work on Cn1c(CCNc2nccnc2C#N)nc2ccc(F)cc21 yielded an INHIBITION of 8.03%.
In the case of Cc1ncsc1C(=O)N1CCN(CCC(C)C)CC1, the INHIBITION is reported as 71.95%.
c1cncc(-c2noc(CN3CCCC(Cn4cncn4)C3)n2)c1 (centres undefined) showed an INHIBITION of -9.22%.
Compound c1ccc(N2CCCC3(CCN(Cc4ccsc4)C3)C2)nc1 (centres undefined) has an INHIBITION of 33.14%.
COc1ncc(C2CC(=O)NCc3nc4ccccn4c32)cn1 (centres undefined) gave an INHIBITION of -36.24%.
O=C(c1cc(C2CC2)no1)N1C[C@@H]2CC[C@H]1CN(Cc1ccccn1)C2 showed an INHIBITION of -62.92%.
CCN(CC)c1nc2sc(C(=O)NCC(=O)OC)cc2s1 gave an INHIBITION of 5.1%.
With Cc1nc2ccccn2c1CN(Cc1cccnc1)CC1CCCO1 (centres undefined) the INHIBITION was 41.76%.
In the case of CC(C)c1nn(C)c(N(C)C)c1CNCc1ccnn1C, the INHIBITION is reported as 32.93%.
Cc1cnn(CCNC(C)C(=O)Nc2ccc(Cl)cn2)c1 (centres undefined) was tested, and the INHIBITION was 67.44%.
With OCCOCc1n[nH]c2c1CN(Cc1cccs1)C2 the INHIBITION was 52.74%.
Compound COc1ncccc1CNC(=O)c1cc(C)on1 has an INHIBITION of -18.38%.
Work on CNC(=O)C(C)CN(C)C(=O)Nc1cc(F)cc(Br)c1 (centres undefined) yielded an INHIBITION of -0.47%.
For Cc1nc(CN2CC[C@@H]3O[C@@H](C(=O)N4CCOCC4)C[C@@H]32)cs1, the INHIBITION was 34.24%.
Compound COc1cccc(CN(Cc2ccco2)Cc2[nH]cnc2C)c1 has an INHIBITION of 28.07%.
